Inconclusive results are not listed. Calls of active or inactive are those of the source. Unless noted, calls come from the whole dose curve.
Key:
[1] = Nuclear factor erythroid 2-related factor 2/antioxidant responsive element (Nrf2/ARE) small molecule agonists: qHTS cell viability counter screen in human keratinocytes (AID 1919968; active = well fitted curve in the direction sought with a large enough effect in the repeat runs; an effect the other way counts as inactive or inconclusive; note: nearly all actives have a fitted effect of over 55% in size)
Method in brief: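 Cells of the KeratinoSens line were plated at 1,500 per well and left for 5 h before compound transfer from DMSO stocks. After a 23 h incubation (37 C, 5% CO2), CellTiter-Fluor was added. Signal was taken as fluorescence intensity 1 h later.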

[2] = Nuclear factor erythroid 2-related factor 2/antioxidant responsive element (Nrf2/ARE) small molecule agonists: luciferase reporter gene qHTS assay in human keratinocytes (AID 1919969); note: nearly all actives have a fitted effect of over 35% in size
[3] = target: Gonadotropin-releasing hormone receptor (Homo sapiens) (UniProt P30968); assay: Human gonadotropin-releasing hormone receptor (GnRHR) small molecule agonists, calcium flux assay in GnRHR-HEK293 cells (AID 1920063); note: nearly all actives have a fitted effect of over 35% in size
Chain of Gonadotropin-releasing hormone receptor (Homo sapiens) (P30968 whole entry, looked up): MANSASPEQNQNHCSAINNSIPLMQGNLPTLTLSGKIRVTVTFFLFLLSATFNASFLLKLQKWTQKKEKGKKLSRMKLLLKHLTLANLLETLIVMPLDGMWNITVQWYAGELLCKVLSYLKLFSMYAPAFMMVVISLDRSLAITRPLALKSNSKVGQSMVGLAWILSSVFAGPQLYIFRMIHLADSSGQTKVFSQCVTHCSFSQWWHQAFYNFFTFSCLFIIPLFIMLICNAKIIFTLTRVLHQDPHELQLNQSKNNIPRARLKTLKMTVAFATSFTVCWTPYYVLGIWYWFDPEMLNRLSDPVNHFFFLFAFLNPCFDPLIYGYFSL
Method in brief: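 Compounds dissolved in DMSO are pin-transferred onto dye-loaded GnRHR-HEK293 cells, which were seeded 18 h before at 37 C/5% CO2. Calcium signal is read as fluorescence intensity at 1 s intervals for 3 min.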

[4] = target: KiSS-1 receptor (Homo sapiens) (UniProt Q969F8); assay: Human kisspeptin (KISS1R) small molecule agonists, calcium flux assay in KISS1R-HEK293 cells (AID 1920064; active = well fitted curve in the direction sought with a large enough effect in the repeat runs; an effect the other way counts as inactive or inconclusive)
Chain of KiSS-1 receptor (Homo sapiens) (Q969F8 whole entry, looked up): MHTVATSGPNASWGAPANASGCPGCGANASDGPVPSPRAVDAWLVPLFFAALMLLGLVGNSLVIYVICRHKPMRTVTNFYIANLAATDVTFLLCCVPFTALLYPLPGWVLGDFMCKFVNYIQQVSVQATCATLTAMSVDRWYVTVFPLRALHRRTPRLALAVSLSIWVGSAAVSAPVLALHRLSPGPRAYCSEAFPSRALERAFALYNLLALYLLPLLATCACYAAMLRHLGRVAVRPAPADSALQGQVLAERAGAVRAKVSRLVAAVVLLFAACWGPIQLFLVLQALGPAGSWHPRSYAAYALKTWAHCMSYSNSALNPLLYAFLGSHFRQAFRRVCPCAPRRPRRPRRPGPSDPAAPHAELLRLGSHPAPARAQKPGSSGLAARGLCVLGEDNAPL
Method in brief: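 Cell line: HEK293, stable human KISS1R. Dye loading 1 h at 37 C after 18 h culture. Read: kinetic fluorescence, 480/540 nm, 3 min at 1 s intervals.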

[5] = G protein-coupled receptor (GPCR) small molecule agonists, calcium flux assay: HEK293 wild type cell line counter screen (AID 1920065)
Method in brief: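 Tox21 10K compounds, 15 concentrations each in triplicate, pin-transferred in DMSO onto dye-loaded cells; kinetic read at 480/540 nm for 3 min, 1 s intervals.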

[6] = p53 small molecule agonists, cell-based qHTS assay with human liver microsomes (AID 1963577)
Method in brief: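 p53RE-bla cells, 4,000/well, compound added after 5 h, with human liver microsomes 0.5 mg/mL and NADPH 0.5 mg/mL final; 16 h at 37 C, then LiveBLAzer 2 h RT, fluorescence.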

[7] = p53 small molecule agonists, cell-based qHTS assay with rat liver microsomes (AID 1963578)
Method in brief: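 p53RE-bla cells, 4,000/well, pre-incubated 5 h, then given compounds plus rat liver microsomes (0.5 mg/mL final) and NADPH (0.5 mg/mL final). Incubation 16 h at 37 C; beta-lactamase reporter read by LiveBLAzer fluorescence after 2 h at room temperature.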

[8] = p53 small molecule agonists, cell-based qHTS assay with rat liver microsomes: qHTS cell viability counter screen (AID 1963580); note: nearly all actives have a fitted effect of over 45% in size
Method in brief: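 Counter screen for cytotoxicity under metabolic activation: rat liver microsomes and NADPH, 0.5 mg/mL final each, added with compounds to p53RE-bla HCT-116 cells; 16 h at 37 C, then ATP luminescence read.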

[9] = p53 small molecule agonists, cell-based qHTS assay: qHTS cell viability counter screen (AID 1963581); note: nearly all actives have a fitted effect of over 45% in size
Method in brief: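 ATP content measured by luminescence in HCT-116 p53RE-bla cells treated 16 h at 37 C, same wells as the reporter screen.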

[10] = target: 5-hydroxytryptamine receptor 2A (Homo sapiens) (UniProt P28223); assay: 5-hydroxytryptamine receptor 2A (HTR2A) small molecule antagonists, cell-based qHTS assay (AID 1963586); note: nearly all actives have a fitted effect of over 45% in size
Chain of 5-hydroxytryptamine receptor 2A (Homo sapiens) (P28223 whole entry, looked up): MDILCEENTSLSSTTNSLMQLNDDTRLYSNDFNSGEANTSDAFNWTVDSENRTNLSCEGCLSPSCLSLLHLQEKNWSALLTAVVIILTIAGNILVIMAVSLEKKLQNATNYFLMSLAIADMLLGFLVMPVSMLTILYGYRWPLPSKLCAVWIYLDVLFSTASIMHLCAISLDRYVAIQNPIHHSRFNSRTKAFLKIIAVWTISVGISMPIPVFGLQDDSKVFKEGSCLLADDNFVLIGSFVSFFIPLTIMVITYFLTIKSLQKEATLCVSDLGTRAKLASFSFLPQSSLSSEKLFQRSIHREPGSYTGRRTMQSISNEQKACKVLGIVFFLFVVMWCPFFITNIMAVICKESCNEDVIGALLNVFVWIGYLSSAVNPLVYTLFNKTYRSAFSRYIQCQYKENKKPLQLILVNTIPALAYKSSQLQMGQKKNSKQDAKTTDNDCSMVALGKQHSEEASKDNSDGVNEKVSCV
Method in brief: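 CHO cells stably expressing human HTR2A were plated for 18 h at 37 C, then loaded with calcium dye for 1 h. Compounds were preincubated 5 min at room temperature before DOI (4 nM solution) was added. Kinetic fluorescence was read for 3 min.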

[11] = target: 5-hydroxytryptamine receptor 2A (Homo sapiens) (UniProt P28223); assay: 5-hydroxytryptamine receptor 2A (HTR2A) small molecule agonists, cell-based qHTS assay (AID 1963587); note: nearly all actives have a fitted effect of over 30% in size
Method in brief: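 HTR2A-CHO cells, plated 18 h at 37 C/5% CO2, dye-loaded 1 h at 37 C; compounds in DMSO added by pin tool (agonist mode). Intracellular calcium flux read as kinetic fluorescence on FDSS over 2 min at 1 s intervals.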

[12] = target: Muscarinic acetylcholine receptor M1 (Homo sapiens) (UniProt P11229); assay: Cholinergic receptor muscarinic 1 (CHRM1) small molecule antagonists, cell-based qHTS assay (AID 1963588); note: nearly all actives have a fitted effect of over 40% in size
Chain of Muscarinic acetylcholine receptor M1 (Homo sapiens) (P11229 whole entry, looked up): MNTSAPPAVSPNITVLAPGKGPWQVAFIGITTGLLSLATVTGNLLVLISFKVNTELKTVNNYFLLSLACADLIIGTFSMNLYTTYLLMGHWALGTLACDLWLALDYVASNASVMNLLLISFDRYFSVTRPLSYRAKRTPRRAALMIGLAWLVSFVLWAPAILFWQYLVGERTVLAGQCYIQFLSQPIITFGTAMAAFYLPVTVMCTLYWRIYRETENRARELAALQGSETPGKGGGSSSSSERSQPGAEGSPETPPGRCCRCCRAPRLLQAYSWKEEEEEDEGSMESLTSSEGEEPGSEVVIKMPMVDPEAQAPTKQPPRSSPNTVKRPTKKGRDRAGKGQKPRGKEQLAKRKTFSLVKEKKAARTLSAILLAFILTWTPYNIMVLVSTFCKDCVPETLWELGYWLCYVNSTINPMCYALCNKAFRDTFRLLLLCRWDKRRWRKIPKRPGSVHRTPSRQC
Method in brief: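 Compounds were tested at 15 concentrations in three independent runs. Dye-loaded CHRM1-CHO cells were exposed 5 min at room temperature before stimulation by acetylcholine added at 50nM. Intracellular calcium was read kinetically on FDSS for 3 min.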

[13] = target: Muscarinic acetylcholine receptor M1 (Homo sapiens) (UniProt P11229); assay: Cholinergic receptor muscarinic 1 (CHRM1) small molecule agonists, cell-based qHTS assay (AID 1963589); note: nearly all actives have a fitted effect of over 35% in size
Method in brief: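 Homogeneous fluorescence calcium flux, agonist mode. Human M1-expressing CHO cells; compound dosed at 15 concentrations, three independent runs; signal sampled every 1 sec.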

[14] = cAMP Responsive Elements (CRE) small molecule agonists, cell-based qHTS assay (AID 1963590)
Method in brief: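 HEK 293T cells stably bearing CRE-bla were plated at 2,000 cells per well and rested 18 h. Compounds, positive controls or DMSO were added for 3 h at 37 C. LiveBLAzer B/G substrate was then loaded for 2 h at room temperature.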

[15] = cAMP Responsive Elements (CRE) small molecule antagonists, cell-based qHTS assay (AID 1963591; active = well fitted inhibition curve with a large enough effect in the signal ratio in the repeat runs, not every such curve was filed as active; the % refers to the signal ratio)
Method in brief: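 First, CRE-bla HEK293T cells settled 18 h at 37 C. Next, compound and 0.25 uM final NKH477 were applied for 3 h. Last, LiveBLAzer B/G substrate was loaded for 2 h at room temperature.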

[16] = target: Beta-2 adrenergic receptor (Homo sapiens) (UniProt P07550); assay: Adrenergic beta2 receptor (ADRB2) small molecule antagonists, cell-based qHTS assay (AID 1963592); note: series mostly up to about 92 µM; nearly all actives have a fitted effect of over 50% in size
Chain of Beta-2 adrenergic receptor (Homo sapiens) (P07550 whole entry, looked up): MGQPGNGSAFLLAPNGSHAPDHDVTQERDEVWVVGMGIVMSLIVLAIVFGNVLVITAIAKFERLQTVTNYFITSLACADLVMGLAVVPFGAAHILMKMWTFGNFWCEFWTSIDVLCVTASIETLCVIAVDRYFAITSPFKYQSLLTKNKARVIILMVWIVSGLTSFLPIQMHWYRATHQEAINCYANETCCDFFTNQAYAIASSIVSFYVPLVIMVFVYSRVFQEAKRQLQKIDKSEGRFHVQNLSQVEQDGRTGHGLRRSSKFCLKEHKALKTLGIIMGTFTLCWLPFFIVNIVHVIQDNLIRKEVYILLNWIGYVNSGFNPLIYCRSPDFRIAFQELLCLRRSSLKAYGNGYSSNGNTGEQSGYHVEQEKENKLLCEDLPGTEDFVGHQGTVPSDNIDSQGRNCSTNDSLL
Method in brief: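 Assay format: CHO-ADRB2 cells, 18-20hr seeding at 37C/5% CO2, then compound plus 1nM isoproterenol agonist mix for 0.5hr RT. Homogeneous time-resolved fluorescence cAMP detection after 1hr, expressed as 665/615 nm ratio.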

[17] = target: D(2) dopamine receptor (Homo sapiens) (UniProt P14416); assay: Dopamine D2 receptor (DRD2) small molecule agonists, cell-based qHTS assay (AID 1963594); note: nearly all actives have a fitted effect of over 35% in size
Chain of D(2) dopamine receptor (Homo sapiens) (P14416 whole entry, looked up): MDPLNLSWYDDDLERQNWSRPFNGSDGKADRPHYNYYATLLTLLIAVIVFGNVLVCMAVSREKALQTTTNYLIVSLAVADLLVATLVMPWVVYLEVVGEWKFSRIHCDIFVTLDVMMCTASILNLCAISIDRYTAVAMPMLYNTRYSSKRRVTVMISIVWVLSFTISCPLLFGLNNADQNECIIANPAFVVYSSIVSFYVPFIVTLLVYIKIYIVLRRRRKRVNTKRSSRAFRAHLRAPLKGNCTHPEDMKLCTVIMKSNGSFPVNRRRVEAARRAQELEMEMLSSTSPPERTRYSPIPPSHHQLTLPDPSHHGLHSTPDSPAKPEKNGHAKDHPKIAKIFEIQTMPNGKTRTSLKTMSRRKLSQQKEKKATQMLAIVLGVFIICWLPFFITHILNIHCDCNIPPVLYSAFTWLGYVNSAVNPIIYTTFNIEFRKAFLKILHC
Method in brief: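 HEK293 cells stably expressing DRD2 were cultured 24 h at 37 C, then given Ro20-1724 (0.1 mM final) and compounds for 10 min at room temperature. NKH477 (200nM) was then added for 30 min. cAMP was read by HTRF.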

[18] = target: D(2) dopamine receptor (Homo sapiens) (UniProt P14416); assay: Dopamine D2 receptor (DRD2) small molecule antagonists, cell-based qHTS assay (AID 1963595; active = well fitted inhibition curve with a large enough effect in the signal ratio in the repeat runs, with a control signal flat; the % refers to the signal ratio)
Method in brief: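 Antagonism was scored as restored cAMP in HEK293-DRD2 cells. These cells were stimulated with 200 nM NKH477 and 12 nM quinpirole for 30 min at room temperature, in the presence of 0.1 mM Ro20-1724.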

[19] = p53 small molecule agonists, cell-based qHTS assay (AID 1963582; active = well fitted activation curve with a large enough effect in the signal ratio in the repeat runs, not every such curve was filed as active; the % refers to the signal ratio)
Method in brief: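 16 h compound exposure (37 C) of p53 response element–bla cells, preceded by 5 h recovery at 37 C/5% CO2; read-out via LiveBLAzer B/G FRET substrate, 2 h RT, fluorescence intensity.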

[20] = target: Beta-2 adrenergic receptor (Homo sapiens) (UniProt P07550); assay: Adrenergic beta2 receptor (ADRB2) small molecule agonists, cell-based qHTS assay (AID 1963593);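 note: CHO cells stably overexpressing human ADRB2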
Method in brief: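 CHO cells stably over-expressing ADRB2 were plated overnight at 37C, then dosed with compounds plus a stimulation mix containing 100uM IBMX and 25uM Ro-20-1724 for 0.5hr at room temperature. cAMP was measured by HTRF competition, 1hr.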

Measured: Potency

O=C(O)C[C@H](NC(=O)OCc1ccccc1)C(=O)O
not listed: [19] | [20]
inactive: all other assays above

Cc1ccc(N)cc1[N+](=O)[O-]
not listed: [8] | [19] | [20]
inactive: all other assays above

NS(=O)(=O)c1ccccc1Cl
not listed: [7]
inactive: all other assays above

O=S(=O)(O)c1cccc2c(S(=O)(=O)O)cccc12
not listed: [11] | [12] | [20]
inactive: all other assays above

c1ccc(CCc2ccccc2)cc1
not listed: [9] | [13] | [19] | [20]
inactive: all other assays above

O=C1NCCN1CCO
not listed: [8] | [14]
inactive: all other assays above

O=C(O[C@@H]1Cc2c(O)cc(O)cc2O[C@@H]1c1cc(O)c(O)c(O)c1)c1cc(O)c(O)c(O)c1
not listed: [9] | [11] | [15] | [20]
inactive: all other assays above

From PubChem BioAssay (Tox21)
